From PubChem
The list is not random: actives were taken first. Their share in the collection is about 19%.
IL-1B inflam inh = inflammasome signaling inhibition, IL-1 beta readout. AID 743279. actives 4.7% (n = 360,000). activity change, % at 57.5 µM. THP-1 LPS/ATP IL-1B secretion, AlphaLISA, 16 h; hits give low values; in the data active means activity change below about -50%; inconclusive means mostly about -30% to -49%
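Secreted IL-1B measured by AlphaLISA bead assay after 16 h compound exposure of THP-1 cells; compounds (final up to 57.5 uM) added 1 h before LPS (250 ng/mL) and ATP (1.25 mM) stimulation; lower signal means less secretion.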
ASM inhibitor = blocks human secretory acid sphingomyelinase; P17405; placental ASM, HMU-PC fluorogenic substrate, 60 min; Potency, µM (doses to about 57.5 µM), usual class: inhibitors; actives 0.006% (n = 340,000)
Target sequence (P17405 47-631 limits assumed): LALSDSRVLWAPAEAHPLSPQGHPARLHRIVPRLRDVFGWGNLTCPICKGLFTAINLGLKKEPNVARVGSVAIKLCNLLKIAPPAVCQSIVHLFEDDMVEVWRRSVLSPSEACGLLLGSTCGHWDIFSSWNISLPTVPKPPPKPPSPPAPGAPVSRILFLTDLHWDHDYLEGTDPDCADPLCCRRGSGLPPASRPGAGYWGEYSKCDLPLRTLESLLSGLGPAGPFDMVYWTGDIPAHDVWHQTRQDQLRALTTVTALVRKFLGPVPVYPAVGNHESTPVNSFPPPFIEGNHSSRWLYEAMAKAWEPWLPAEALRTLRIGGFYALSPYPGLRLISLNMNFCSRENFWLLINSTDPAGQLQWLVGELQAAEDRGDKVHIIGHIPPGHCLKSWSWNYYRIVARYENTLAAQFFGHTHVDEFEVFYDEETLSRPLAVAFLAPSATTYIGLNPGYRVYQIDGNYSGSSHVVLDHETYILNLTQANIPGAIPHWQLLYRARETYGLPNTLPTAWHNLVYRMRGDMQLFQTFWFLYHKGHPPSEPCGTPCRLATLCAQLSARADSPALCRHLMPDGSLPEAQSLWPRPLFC
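HMU-PC0 cleavage (9 uM final) by human placental ASM, 60 min at 37 °C following 10 min compound exposure at RT; stopped at pH 10, fluorescence Ex 386/Em 447 nm.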
DT40 TDP1 CPT = DT40-hTDP1 cell growth loss with CPT. chicken DT40 Tdp1-/-;hTDP1 cells + 20 nM CPT, ATP luminescence, 48 h. Potency, µM (top dose mostly 46.2 µM), hits mostly inhibitors. actives 12% (n = 420,000); further: nearly all actives have a fitted effect of over 55% in size
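Chicken DT40 Tdp1-/- cells stably complemented with human TDP1 were seeded at 400 cells/well in medium containing 20 nM camptothecin, exposed to pin-transferred compounds, and grown at 37 °C for at least 48 hr. Viability was read as ATP luminescence.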
TDP1 cell noCPT = qHTS for Inhibitors of human tyrosyl-DNA phosphodiesterase 1 (TDP1): qHTS in cells in absence of CPT; DT40 Tdp1-/- hTDP1 cells, no CPT, ATP luminescence, 48 h; Potency, µM (series often up to 46.2 µM), actives largely listed as inhibitors; actives 15% (n = 420,000); AID 686978, 2013; further: nearly all actives have a fitted effect of over 55% in size
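No-CPT arm: Tdp1-/-;hTDP1 DT40 cells (400/well) plus compounds, incubated ≥48 hr at 37 °C. Readout CellTiter-Glo luminescence.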
TGFb inhibitor = inhibitors of TGF-b signaling; HepG2 CAGA-GFP TGF-b/SMAD3 reporter, GFP fluorescence, 18 h; TGF-beta stimulated, 500 pg/mL final; Potency, µM (top dose mostly 46.1 µM), most hits filed as inhibitors; actives 1.2% (n = 410,000); AID 588855; further: nearly all actives have a fitted effect of over 65% in size
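Inhibition of TGF-beta-driven CAGA-GFP reporter expression in HEPG2 cells is measured by cellular GFP fluorescence after 18 h stimulation with 500 pg/mL recombinant TGF-beta in 1% FBS medium at 37 degrees C.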
HepG2 tox = counter-screen for TGF-b inhibitors: cytotoxicity in HepG2 cells. HepG2 CAGA-GFP viability, ATP luminescence, 18 h. Potency, µM (highest dose often 46.1 µM), usual class: cytotoxic. actives 0.76% (n = 410,000). AID 588856
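HepG2 CAGA-GFP cells (1000/well, DMEM with 1% FBS) received compound, then TGF-beta at 500 pg/mL final, and were incubated 18 hours at 37 degrees C. Viability was read by CellTiter-Glo luminescence. Media-only wells were set as complete cell-killing and DMSO as no toxicity.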
A number is an active result; 0 = inactive; ? = inconclusive; - = not tested or not shown. Unless noted, the call rests on the fitted dose curve; in most records, active means well fitted curve in the direction sought with a large enough effect; inconclusive means small, poorly fitted or top-dose-only effect, or another doubt; inactive means no such curve, though single readings can be large; an effect the other way counts as inactive or inconclusive.

SMILES | IL-1B inflam inh | ASM inhibitor | DT40 TDP1 CPT | TDP1 cell noCPT | TGFb inhibitor | HepG2 tox
CCOC(=O)C(C)n1cnc2c(nnn2-c2ccc(C)cc2)c1=O (stereo not drawn) | 0 | 0 | 0 | 0 | 0 | 0
O=C(CCl)N(c1ccccc1)C1CCCCC1 | -101.2 | 0 | 2.59µM | 2.91µM | ? | 17.8µM
Cc1c(Br)cnn1C(C)C(=O)N1CCN(c2ccccc2F)CC1 (stereo not drawn) | 0 | 0 | ? | ? | 0 | 0
COc1ccnc(CSC(N)=Nc2cccc(C(F)(F)F)c2)c1 | -104 | 0 | 12µM | 16µM | ? | 0
COC(=O)CCSc1cc([N+](=O)[O-])cc2c1c(C1OCCO1)nn2-c1ccccc1 | 0 | 0 | 0 | 0 | 0 | 0
O=C(NCc1ccccc1Cl)c1ccc2nc([C@@H]3O[C@H](CO)[C@H](O)[C@H](O)[C@H]3O)[nH]c2c1 | 0 | - | 0 | 0 | 0 | 0
CCn1ccnc1CNC(=O)C1CCC(=O)N(Cc2ccccc2F)C1 (stereo not drawn) | 0 | 0 | 0 | 0 | 0 | 0
CCOc1ccc(-c2c(=O)n(OCc3ccccn3)c3ccccc3[n+]2[O-])cc1 | 0 | 0 | 21µM | 12µM | 0 | 0
Cc1ccc(S(=O)(=O)N(CC(=O)NCc2ccncc2)C2CCCCC2)cc1 | 0 | 0 | 11.6µM | 9.2µM | 0 | 0
O=C(CNC(=O)c1ccccc1O)N/N=C/c1cc(Br)ccc1OC(=O)/C=C/c1ccco1 | 0 | 0 | 7.3µM | 4.6µM | 0 | 0
O=C(COc1ccc(Cl)cc1Cl)c1ccc[nH]1 | 0 | 0 | 0 | 0 | 0 | 0
CN(C)CCNC(=O)c1cccc(-c2cnc3c(NC=O)cc(-c4ccc(S(C)(=O)=O)cc4)cn23)c1 | 0 | - | 0 | 0 | 0 | 0
O=C1CCCN1c1ccc(S(=O)(=O)N2CCCCC2)cc1[N+](=O)[O-] | 0 | 0 | 0 | 0 | 0 | 6.31µM
CCOC(=O)C1(Cc2cccc(OC)c2)CCN(Cc2cnc(SC)nc2)CC1 | 0 | 0 | 0 | ? | 0 | 0
O=C1CC(=O)Nc2cc(S(=O)(=O)NCc3cccs3)ccc2N1 | 0 | 0 | 0 | 0 | 0 | 0
COc1ccc(-c2nc3c4ccccc4ccn3c2CC2CCCCC2)cc1OC | 0 | - | ? | 23µM | 0 | 0
CCN(CC)CCCNC(=O)C1CCC(CNS(=O)(=O)c2c(C)cc(C)cc2C)CC1 (stereo not drawn) | 0 | 0 | ? | 0 | 0 | 0
CCOC(=O)N1CCN(c2ccc(Cl)cc2)CC1 | 0 | 0 | 0 | 0 | 0 | 0
COc1ccccc1C(=O)C1CCCN(C(=O)c2ccc(Cl)cc2)C1 (stereo not drawn) | 0 | - | ? | 16.4µM | 0 | 0
COc1ccc(CCN2CC(C(=O)NCCN3CCCC3=O)CCC2=O)cc1 (stereo not drawn) | 0 | - | 0 | 0 | 0 | 0
Cc1ccc(S(=O)(=O)N2CCC(=O)N(C(COCc3ccc(C(F)(F)F)cc3)C(C)C)CC2)cc1 (stereo not drawn) | 0 | 0 | 16µM | 12µM | ? | 0
O=C(CNc1cccc(C(F)(F)F)c1)Nc1cccc(S(=O)(=O)N2CCCC2)c1 | ? | 0 | 13µM | 0 | ? | 0
Cc1cnccc1CN(C)Cc1nc(Cc2ccccc2Cl)no1 | 0 | 0 | 18µM | 15µM | 0 | 0
COc1ccc(/C(C)=N/OCC(=O)Nc2nc3ccccc3s2)cc1 | 0 | 0 | 0 | 0 | 0 | 0
Cc1nc2ccc(S(=O)(=O)Nc3cc(-c4nc5cccnc5s4)ccc3C)cc2s1 | 0 | 0 | ? | 21µM | 0 | 0
SMILES | IL-1B inflam inh | ASM inhibitor | DT40 TDP1 CPT | TDP1 cell noCPT | TGFb inhibitor | HepG2 tox
Cc1ccc(-n2nnc3c(SCC(=O)NCC4CCCO4)ncnc32)cc1 (stereo not drawn) | -56 | 0 | 21µM | 12µM | 0 | 0
Cc1nc(-c2ccc(F)cc2)c(CC(=O)Nc2ccc(C)c(S(=O)(=O)N3CCOCC3)c2)s1 | 0 | 0 | 10µM | ? | 0 | 0
CN(C)CCNC(C(=O)Nc1cccc(C(F)(F)F)c1)c1ccccc1 (stereo not drawn) | 0 | 0 | 0 | 0 | 0 | 0
CC1C/C(=N\NC(=S)NCc2ccccc2)CC(C)(C)C1 (stereo not drawn) | 0 | 0 | ? | 26µM | 0 | 0
O=C(NC1=NCCS1)c1cc(-c2cccc(Br)c2)nc2ccccc12 | ? | 0 | 0 | ? | 0 | 0
Cn1c(=O)c2c(nc(Br)n2CC(=O)C23CC4CC(CC(C4)C2)C3)n(C)c1=O | 0 | 0 | 23µM | 18µM | 0 | 0
Fc1ccc(Nc2ncnc3ccccc23)cc1 | 0 | 0 | ? | 0 | 0 | 0
Cc1nnc(N2CCCC(C(=O)Nc3cc(F)ccc3F)C2)c2nn(-c3ccccc3)c(C)c12 (stereo not drawn) | 0 | 0 | 13µM | 23µM | ? | 0
CC(C)C(=O)Nc1cc(C(F)(F)F)ccc1N1CCOCC1 | 0 | 0 | 0 | 0 | 0 | 0
COc1ccc(SC[C@H](CC(C)C)N2CCN(CCc3ccccc3)CCC2=O)cc1 | 0 | 0 | 15µM | 18µM | ? | 0
O=C(NCCc1nnc2n1CCN(Cc1ccc(F)cc1)CC2)c1ccco1 | - | - | 0 | 0 | - | -
CCCOc1ccc(C(=O)Nc2ccc(N3CCOCC3)cc2N2CCOCC2)cc1OCC | 0 | - | ? | 20.6µM | 0 | 0
Cn1c(CC(=O)NNC(=O)c2ccccc2[N+](=O)[O-])nc2ccccc21 | 0 | 0 | 0 | 0 | 0 | 0
Fc1ccc(NC(=S)NC2CCN(Cc3ccccc3)CC2)cc1 | 0 | 0 | ? | ? | 0 | 0
CNC(=S)N(CCc1c(C)[nH]c2ccc(Cl)cc12)Cc1cccnc1 | ? | 0 | 0 | ? | 0 | 0
CC(=O)NCCC(=O)Nc1nc2ccc(Oc3ccccc3)cc2s1 | 0 | 0 | 0 | ? | 0 | 0
COc1cccc(CNC(=O)CCCn2nc(C)c3c(C)n(-c4ccc(C)cc4)nc3c2=O)c1OC | 0 | 0 | 10.3µM | ? | 0 | 0
Oc1cccc(C(O)CNCc2ccc(-c3ccccc3)cc2)c1 (stereo not drawn) | -50.9 | 0 | 18.4µM | ? | ? | 0
C/C(=N\Nc1nc(-c2cc(C)ccc2C)cs1)c1cc2c(ccc3ccccc32)oc1=O | 0 | 0 | ? | 16µM | 0 | 0
